Screening results (PubChem BioAssay)
CYP2C9 activ: increases human cytochrome P450 2C9 activity | activation factor at 5 µM | hit rate 1.4% among 96,000 | recombinant CYP2C9, luciferin-H conversion, luminescence; active compounds read high; factor 1 = untreated enzyme, 0 = blocked | P11712;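 active = activation factor of 2 or more for CYP2C9 at a 5 µM dose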;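 also: 0 = sulfaphenazole-blocked wells and 1 = vehicle-only wells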
CYP2C9 inhib: human CYP2C9 inhibition; P11712; CYP2C9 Supersomes, luciferin-H conversion, luminescence; inhibition, % at 5 µM; hit rate 20% among 96,000; AID 777;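 active = blocking of liver enzyme CYP2C9 beyond about 50% at 5 µM, limit read from the data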
CYP2C19 inh: blocks human cytochrome P450 2C19; hit rate 21% among 96,000; CYP2C19 Supersomes, luciferin-H EGE luminescence, 30 min; inhibition, % at 5 µM; AID 778;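 active = CYP2C19 inhibition above a set limit at 5 µM in the primary screen, cut at about 50% in these data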;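 also: plate controls were negative control wells for no effect and 2.5 mM tranylcypromine positive control for full effect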
PLAP act: human PLAP activation; P05187; purified PLAP enzyme, luminescent substrate read-out; active compounds read high; activation fold at 20 µM; hit rate 1.2% among 96,000; AID 696; in the data active = activation fold above about 2
CYP2C19 act: activators of human cytochrome P450 2C19 | activation factor at 5 µM | recombinant CYP2C19, luciferin-H EGE luminescence; active compounds read high; 0 = fully inhibited enzyme, 1 = untreated enzyme | 96,000 tested, under 10 active | AID 1025;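 active = activation factor of at least 2 at 5 µM in the primary screen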;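 also: 0 = wells with 2.5 mM tranylcypromine and 1 = vehicle-only wells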
* = called active by the depositor; . = not tested or not shown. Only a sample is shown.

SMILES | CYP2C9 activ | CYP2C9 inhib | CYP2C19 inh | PLAP act | CYP2C19 act
CC(NCc1ccc(Cl)c(Cl)c1)C(O)c1ccccc1 (centres undefined) | 0.6 | 42 | 100* | 1.6 | 0
O=C(Cn1cnc2sc3c(c2c1=O)CCCC3)NCCC(=O)N1CCC2(CC1)OCCO2 | . | . | . | 1.2 | .
CCCCc1ccc2[nH]cc(CCN)c2c1 | 0.4 | 63* | 34 | 1 | 0.7
Cc1ccc(N=Nc2c(O)[nH]c(=O)[nH]c2=O)c([N+](=O)[O-])c1 | 1 | 3 | -2 | 0.9 | 1
Cc1cc(N2C(=O)C3CCCN3C2c2sccc2C)no1 (centres undefined) | 0.9 | 5 | 1 | 1.2 | 1
CCNc1ccc(P(=S)(N(C)C)N(C)C)cc1 | 0.6 | 37 | 44 | 0.8 | 0.6
CCCCOCCCn1c(N)c(C(=O)OCCOC)c2nc3ccccc3nc21 | 0.5 | 52* | 38 | 1.4 | 0.6
C=CCn1c(O)c(C(CC)=Nc2ccc(N(CC)CC)cc2)c(=O)[nH]c1=O | 1 | 2 | -6 | 0.9 | 1.1
CC1=C(/C=C/c2ccccc2)CCN(C)C1 | 0.8 | 19 | 9 | 1 | 0.9
N#Cc1cc2c(nc1SCC(=O)Nc1ccc(Cl)cc1)C1CCN2CC1 | 0.2 | 84* | 92* | 0.9 | 0.1
COc1ccc2c(c1)c(C(=O)CN1CCN(C)CC1)c(C)n2Cc1ccccc1 | 1 | 0 | 20 | 1.7 | 0.8
CCCCN1C(=O)NC(=O)C2(Cc3ccccc3N3CCOCC32)C1=O (centres undefined) | 0.3 | 67* | 70* | 1.3 | 0.3
CCCc1nc2ccccc2c(=O)n1-c1cccc(OC)c1 | 0.7 | 27 | 51* | 0.9 | 0.5
CCOc1ccc(-n2c(O)c(C=NCCN3CCNCC3)c(=O)[nH]c2=O)cc1 | 1.1 | -6 | 8 | 1 | 0.9
COCCCN1CCN(c2nnc3n2-c2sc(Br)cc2C(c2ccccc2Cl)=NC3)CC1 | 0.7 | 27 | 44 | 1.5 | 0.6
CCCCN1C(=O)C(C2c3ccccc3C(=O)N2Cc2ccccc2)C(=O)NC1=S (centres undefined) | 0.5 | 54* | 18 | 1.3 | 0.8
COc1cccc(N2CCN(Cc3ccc(Cl)cc3)CC2)c1 | 0.3 | 72* | 88* | 1.5 | 0.1
CC12CCCCC1=NC(c1ccc(Br)cc1)N2O (centres undefined) | 0.9 | 12 | 38 | 0.8 | 0.6
CC(C)Cc1[nH]c(=O)c(C#N)c2c1CCC2 | 1.1 | -12 | -13 | 1.1 | 1.1
CCOP(=O)(OCC)C(NC(=O)C(C)C)C(Cl)(Cl)Cl (centres undefined) | 1 | 0 | 6 | 0.9 | 0.9
CC(C)CCOC(=O)c1c(N)n(CC2CCCO2)c2nc3ccccc3nc12 (centres undefined) | 0.9 | 11 | -9 | 1.6 | 1.1
